Experimental data as given in PubChem BioAssay (EPA / NIEHS).
Active and inactive are the calls of the source. How the source made its calls: active means hit-call score of the fitted dose curve at least 0.9, where 1 is the maximum; inactive means score below 0.9.

Legend:
[1] = ATG_GRE_CIS: Attagene CIS-FACTORIAL HepG2 Assay for human Glucocorticoid Response Elements (GRE) (AID 2282947); settings: HepG2 GRE cis-reporter, Attagene multiplex mRNA; actives raise or lower the signal
How it was run: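 Read-out: fluorescent reporter-transcript fragments separated by capillary electrophoresis after RT-PCR. Transiently transfected HepG2 cells carrying cis-element-driven reporter units were dosed for 24 h; gain or loss of signal fitted against DMSO control.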

[2] = ATG_ISRE_CIS: Attagene CIS-FACTORIAL HepG2 Assay for human Interferon Regulatory Factor 1 (IRF1) binding to an Interferon-Stimulated Response Element (ISRE) (AID 2282948); settings: HepG2 ISRE cis-reporter (Attagene), mRNA transcription readout; actives raise or lower the signal
How it was run: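 Multiplexed mRNA reporter readout in human liver HepG2 cells: cis-element-driven reporters transfected, compound added for 24 h, transcripts amplified, fluorescently labelled and sized by capillary electrophoresis; curve fitting bidirectional against DMSO.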

[3] = ATG_M_32_CIS: Attagene CIS-FACTORIAL HepG2 Assay for M32 Transcription Factor (Internal Marker) (AID 2282949); settings: HepG2 Attagene cis-factorial M32 reporter, mRNA; actives raise or lower the signal;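 further: background control marker of the multiplexed CIS panel rather than a real target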
How it was run: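 Using DMSO as baseline, bidirectional curve fits were applied to reporter mRNA signals. These came from transiently transfected HepG2 cells exposed for 24 h, with RNA analysed by RT-PCR, FAM primer extension, HpaI digestion and CE.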

[4] = ATG_M_06_CIS: Attagene CIS-FACTORIAL HepG2 Assay for M06 Transcription Factor (Internal Marker) (AID 2282950); settings: HepG2 Attagene CIS-FACTORIAL M06 internal marker reporter; actives raise or lower the signal
How it was run: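 One of many multiplexed endpoints: HepG2 reporter mRNA after 24 h dosing, detected by RT-PCR and capillary electrophoresis fluorescence; gain or loss of signal analysed against DMSO.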

[5] = biological target: Hypoxia-inducible factor 1-alpha (Homo sapiens) (UniProt Q16665); assay: ATG_HIF1a_CIS: Attagene CIS-FACTORIAL HepG2 Assay for human Hypoxia Inducible Factor 1 (HIF1A) (AID 2282951); settings: HepG2 Attagene cis-factorial HIF1a reporter transcription; actives raise or lower the signal
How it was run: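 HepG2, transient cis-reporter library, 24 h dosing. RNA → RT (oligo dT) → PCR → 6-FAM primer extension → HpaI → CE. Bidirectional curve fit vs DMSO.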

[6] = biological target: Hepatocyte nuclear factor 6 (Homo sapiens) (UniProt Q9UBC0); assay: ATG_HNF6_CIS: Attagene CIS-FACTORIAL HepG2 Assay for human Hepatocyte Nuclear Factor 6 (HNF6) (AID 2282952); settings: HepG2 Attagene cis-factorial HNF6 reporter transcription; actives raise or lower the signal
How it was run: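 Twenty-four-hour chemical treatment of reporter-transfected HepG2 cells precedes RNA isolation, DNase-treated reverse transcription and PCR of reporter sequences. Labelled fragments are sized by capillary electrophoresis and fitted bidirectionally versus DMSO.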

[7] = biological target: Heat shock factor protein 1 (Homo sapiens) (UniProt Q00613); assay: ATG_HSE_CIS: Attagene CIS-FACTORIAL HepG2 Assay for human Heat Shock Transcription Factor 1 (HSE) (AID 2282953); settings: HepG2 HSE cis-reporter, Attagene RNA transcription; actives raise or lower the signal
How it was run: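 Using HepG2 with transfected cis-driven reporter constructs, compound effects on endogenous factor activity are scored as reporter mRNA change at 24 h. Detection: RT-PCR, HpaI digestion, capillary electrophoresis; bidirectional fitting to DMSO.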

[8] = ATG_MRE_CIS: Attagene CIS-FACTORIAL HepG2 Assay for human Metal Responsive Element (MRE) (AID 2282954); settings: HepG2 MRE cis-reporter transcription, Attagene multiplex; actives raise or lower the signal
How it was run: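 RT-PCR/capillary electrophoresis readout of reporter mRNA, 24 h post-dosing, in HepG2 cells transfected with multiplexed cis-regulated reporter constructs. Gain or loss of signal fitted bidirectionally against DMSO baseline.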

[9] = ATG_PBREM_CIS: Attagene CIS-FACTORIAL HepG2 Assay for human Phenobarbital-responsive Enhancer Module (PBREM) (AID 2282955); settings: HepG2 PBREM cis-reporter, Attagene multiplexed transcription; actives raise or lower the signal
How it was run: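 HepG2, transient MRTU transfection, 24 h dosing; RNA → oligo(dT) RT → PCR → 6-FAM extension → HpaI → CE. Bidirectional fit vs DMSO.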

Measured: AC50

Chain of Heat shock factor protein 1 (Homo sapiens) (Q00613 whole entry, looked up): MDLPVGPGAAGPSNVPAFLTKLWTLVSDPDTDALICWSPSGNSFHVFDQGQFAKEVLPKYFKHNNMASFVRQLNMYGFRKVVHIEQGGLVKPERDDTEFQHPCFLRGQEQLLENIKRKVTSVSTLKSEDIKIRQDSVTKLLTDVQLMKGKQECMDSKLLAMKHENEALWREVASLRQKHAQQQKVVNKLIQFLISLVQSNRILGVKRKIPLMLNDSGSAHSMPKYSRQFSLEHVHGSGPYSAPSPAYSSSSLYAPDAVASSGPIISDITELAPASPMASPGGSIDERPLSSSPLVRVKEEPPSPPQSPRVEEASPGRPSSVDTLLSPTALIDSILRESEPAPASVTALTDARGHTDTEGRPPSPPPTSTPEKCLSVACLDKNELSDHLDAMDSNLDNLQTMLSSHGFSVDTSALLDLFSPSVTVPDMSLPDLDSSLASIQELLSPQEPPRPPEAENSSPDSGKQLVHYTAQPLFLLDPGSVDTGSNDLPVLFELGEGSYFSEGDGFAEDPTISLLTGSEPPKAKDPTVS
Chain of Hepatocyte nuclear factor 6 (Homo sapiens) (Q9UBC0 whole entry, looked up, the tested form may be a part): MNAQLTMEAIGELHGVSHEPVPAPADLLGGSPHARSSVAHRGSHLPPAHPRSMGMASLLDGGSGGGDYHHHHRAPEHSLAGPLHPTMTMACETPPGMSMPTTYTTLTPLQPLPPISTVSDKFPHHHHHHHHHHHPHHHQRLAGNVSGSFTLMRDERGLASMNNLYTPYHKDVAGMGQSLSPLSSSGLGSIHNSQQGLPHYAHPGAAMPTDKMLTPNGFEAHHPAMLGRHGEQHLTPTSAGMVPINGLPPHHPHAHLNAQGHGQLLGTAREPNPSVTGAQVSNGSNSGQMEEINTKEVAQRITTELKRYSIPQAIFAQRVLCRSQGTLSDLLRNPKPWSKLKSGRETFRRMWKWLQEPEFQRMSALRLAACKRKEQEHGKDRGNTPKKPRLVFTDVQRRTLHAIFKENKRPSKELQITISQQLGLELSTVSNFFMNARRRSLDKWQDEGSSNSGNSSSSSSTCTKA
Chain of Hypoxia-inducible factor 1-alpha (Homo sapiens) (Q16665 whole entry, looked up): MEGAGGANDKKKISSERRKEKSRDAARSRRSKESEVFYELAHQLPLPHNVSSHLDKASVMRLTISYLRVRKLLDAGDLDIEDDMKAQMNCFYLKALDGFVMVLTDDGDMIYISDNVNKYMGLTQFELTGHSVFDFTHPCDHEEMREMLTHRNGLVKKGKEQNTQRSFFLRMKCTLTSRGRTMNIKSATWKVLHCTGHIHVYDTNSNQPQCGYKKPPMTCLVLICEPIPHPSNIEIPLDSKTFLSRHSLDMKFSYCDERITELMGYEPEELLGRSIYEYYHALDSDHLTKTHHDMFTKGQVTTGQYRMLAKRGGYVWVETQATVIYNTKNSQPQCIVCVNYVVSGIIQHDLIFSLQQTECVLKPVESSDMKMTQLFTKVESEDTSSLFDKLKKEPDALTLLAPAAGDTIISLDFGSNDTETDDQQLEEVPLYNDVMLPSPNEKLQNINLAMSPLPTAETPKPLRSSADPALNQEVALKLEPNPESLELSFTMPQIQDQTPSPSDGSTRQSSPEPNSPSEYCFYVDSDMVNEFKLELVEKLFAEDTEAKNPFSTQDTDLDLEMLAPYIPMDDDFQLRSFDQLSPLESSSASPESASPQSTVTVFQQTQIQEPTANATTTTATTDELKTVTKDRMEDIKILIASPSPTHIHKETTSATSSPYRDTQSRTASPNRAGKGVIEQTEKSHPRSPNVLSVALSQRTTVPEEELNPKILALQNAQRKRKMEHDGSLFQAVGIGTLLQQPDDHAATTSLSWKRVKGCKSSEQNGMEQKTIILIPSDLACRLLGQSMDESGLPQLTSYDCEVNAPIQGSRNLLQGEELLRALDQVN

CC(=O)OCCC1CCCCC1
inactive: all assays above

C=CC(=O)OCCC(=O)O
inactive: all assays above

CCOC(=O)c1ccc(N(C)C)cc1
not listed: [7]
inactive: all other assays above

CC(C)(Oc1ccc(C2CC2(Cl)Cl)cc1)C(=O)O (stereo not drawn)
inactive: all assays above

Cc1ccccc1C
not listed: [7] | [9]
inactive: all other assays above

Cc1ccc(N)c([N+](=O)[O-])c1
not listed: [7]
inactive: all other assays above

COC(=O)/C=C\C(=O)O
not listed: [7]
inactive: all other assays above

C=C1C2CCC(C2)C1(C)C (stereo not drawn)
not listed: [8]
inactive: all other assays above

COc1ccc(-c2coc3cc(O)ccc3c2=O)cc1
not listed: [7] | [9]
inactive: all other assays above

CC(C)c1ccc2cc(C(C)C)ccc2c1
not listed: [7] | [9]
inactive: all other assays above

Cc1cc(C)c(C(=O)O)c(C)c1
inactive: all assays above

CC(C)c1ccc(C=O)cc1
inactive: all assays above

CC1OC1C1CCC2(C)OC2C1 (stereo not drawn)
not listed: [8]
inactive: all other assays above

CCCCC(CC)COC(=O)c1ccccc1 (stereo not drawn)
not listed: [8]
inactive: all other assays above

CN1C(=O)N(C)C(O)C1O (stereo not drawn)
not listed: [7]
inactive: all other assays above

CCCCCCCCCCCSCC(=O)O
active: [2] 74.1 µM | [5] 124 µM | [6] 100 µM | [7] 159 µM
inactive: [1] | [3] | [4] | [9]

C=C(C)c1cccc(C(C)(C)N=C=O)c1
inactive: all assays above

CC(=O)Nc1ccc2c(c1)Cc1cc(NC(C)=O)ccc1-2
inactive: all assays above
